# PubChem BioAssay (Tox21)
# Records with an inconclusive call do not appear. The source made the active and inactive calls. Calls follow the shape of the dose curve; as a rule, active = well fitted curve in the direction sought with a large enough effect in the repeat runs; inconclusive = weak or mixed curves; inactive = no such curve, though single readings can be large; an effect the other way counts as inactive or inconclusive.
# Molecular target: Voltage-gated inwardly rectifying potassium channel KCNH2 (Homo sapiens) (UniProt Q12809)
# Experiment: Human Ether-a-go-go-Related Gene (hERG) channel small molecule antagonists: fluorescence cell-based qHTS assay (AID 1671200);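 also: hERG-expressing U2OS cells given a thallium stimulus after FluxOR II dye loading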
# Settings: hERG-U2OS cells, FluxOR thallium flux fluorescence; series mostly up to 76.8 µM; activity change, negative = inhibition: at the top concentration
# Procedure, shortened: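 Read-out: thallium influx as a surrogate for potassium, tracked as fluorescence (480 nm ex/540 nm em) every second for 2 min after Stimulus Buffer addition in dye-loaded hERG-U2OS cells.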
# % is scaled to controls: 0 for no effect and ±100 for the full control effect.
# Also: nearly all actives have a fitted effect of over 50% in size.
# Chain of Voltage-gated inwardly rectifying potassium channel KCNH2 (Homo sapiens) (Q12809 whole entry, looked up): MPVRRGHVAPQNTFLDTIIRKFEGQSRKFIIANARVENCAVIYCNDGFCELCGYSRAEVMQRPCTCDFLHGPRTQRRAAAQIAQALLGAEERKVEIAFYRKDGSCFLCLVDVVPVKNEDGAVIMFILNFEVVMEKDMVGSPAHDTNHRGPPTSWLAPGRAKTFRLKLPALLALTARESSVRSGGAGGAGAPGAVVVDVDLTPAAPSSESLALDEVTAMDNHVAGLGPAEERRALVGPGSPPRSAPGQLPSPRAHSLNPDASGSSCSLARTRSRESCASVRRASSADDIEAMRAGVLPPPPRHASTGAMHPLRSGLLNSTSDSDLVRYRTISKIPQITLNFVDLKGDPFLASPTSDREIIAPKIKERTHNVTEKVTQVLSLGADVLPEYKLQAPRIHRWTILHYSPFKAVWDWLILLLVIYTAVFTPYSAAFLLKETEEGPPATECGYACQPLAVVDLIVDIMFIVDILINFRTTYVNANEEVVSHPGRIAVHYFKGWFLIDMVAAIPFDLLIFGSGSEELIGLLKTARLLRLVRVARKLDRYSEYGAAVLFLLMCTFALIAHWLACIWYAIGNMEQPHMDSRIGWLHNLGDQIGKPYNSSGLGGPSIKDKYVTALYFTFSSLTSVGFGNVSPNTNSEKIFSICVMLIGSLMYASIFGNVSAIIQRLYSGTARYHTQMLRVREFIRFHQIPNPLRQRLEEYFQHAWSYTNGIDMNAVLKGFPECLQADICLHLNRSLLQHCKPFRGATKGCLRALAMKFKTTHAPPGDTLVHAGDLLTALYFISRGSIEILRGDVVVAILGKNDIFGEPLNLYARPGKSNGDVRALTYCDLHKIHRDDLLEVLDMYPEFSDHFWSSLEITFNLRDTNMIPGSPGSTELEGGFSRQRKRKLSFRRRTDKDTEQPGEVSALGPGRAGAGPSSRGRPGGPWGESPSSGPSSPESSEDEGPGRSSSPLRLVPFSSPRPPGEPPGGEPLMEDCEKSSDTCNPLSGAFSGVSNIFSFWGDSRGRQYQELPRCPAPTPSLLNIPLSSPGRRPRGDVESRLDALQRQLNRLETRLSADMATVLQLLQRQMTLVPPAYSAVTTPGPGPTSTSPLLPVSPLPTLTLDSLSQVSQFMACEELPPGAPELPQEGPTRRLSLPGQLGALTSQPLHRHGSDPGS
row,SMILES,"activity change, negative = inhibition"
1,c1ccc(B(c2ccccc2)c2ccccc2)cc1,-13.2% (inactive)
2,CCCCCCCCCCCCCBr,-9.96% (inactive)
3,CC(C)COC(=O)c1ccccc1,2.3% (inactive)
4,CCOc1ccccc1OCC1CNCCO1 (stereo not given),-12% [at 35.3 µM] (inactive)
5,CC1=NN(c2ccc(S(=O)(=O)O)cc2)C(=O)C1,1.22% (inactive)
6,COC(=O)CCCCC(=O)O,-3.27% (inactive)
7,CCCCC1CCC(O)CC1 (stereo not given),-10.6% (inactive)
8,Cc1ccnc(N)c1,-2.81% (inactive)
9,CC(C)[C@H]1CC[C@H](C)C[C@@H]1O,4.44% (inactive)
10,O=Cc1ccccc1Cl,2.36% (inactive)
11,CC(CO)(CO)CO,4.25% (inactive)
12,CCCCCCCCCOC(=O)c1ccccc1C(=O)OCCCCCCCCC,-0.0873% (inactive)
13,O=C(O)CONC(=O)c1ccccc1,0.242% (inactive)
14,C=C(C)c1cccc(C(C)(C)N=C=O)c1,1.6% (inactive)
15,COC(=O)c1ccccc1C(=O)O,0.858% (inactive)
16,O=C1CCC(=O)N1Cl,5.56% (inactive)
17,CCCCCC/C=C/C(=O)OC,0.674% (inactive)
18,Nc1nnnn1-c1ccccc1,-1.4% [at 35.3 µM] (inactive)

row,SMILES,"activity change, negative = inhibition"
1,CC1OCCC1=O (stereo not given),7.49% (inactive)
2,CC1(C)Cc2cccc(N)c2O1,2.18% (inactive)
3,C=C(C)[C@@H]1CC=C(C)CC1,-2.37% (inactive)
4,C=CC/C=C/C,1.85% (inactive)
5,O=C(O)CCCCCC(=O)O,-1.55% (inactive)
6,C/C=C(\C)C(C)=O,0.468% (inactive)
7,CCC(C)C(=O)OCCc1ccccc1 (stereo not given),-7.07% (inactive)
8,COP(=O)(O)OP(=O)(O)OC,-0.197% (inactive)
9,CCC(=O)Oc1ccc2c(c1)CC[C@@H]1[C@@H]2CC[C@@]2(C)[C@H]1C[C@@H](OC(=O)CC)[C@@H]2OC(=O)CC,-25.8% [at 35.3 µM] (inactive)
10,Cc1ccc(N)cc1S(=O)(=O)O,2% (inactive)
11,O=C(Cl)c1ccccc1[N+](=O)[O-],0.84% (inactive)
12,CC(=O)OC1CCCCC1C(C)(C)C (stereo not given),-2.95% (inactive)
13,CC1c2ccccc2CN1NC(=O)c1ccc(Cl)c(S(N)(=O)=O)c1 (stereo not given),2.1% [at 35.3 µM] (inactive)
14,CCC(C)OC(C)CC (stereo not given),21.6% (inactive)
15,O=C(CCCl)NCCc1ccccc1,8.12% [at 35.3 µM] (inactive)
16,CC(Oc1cc(Cl)ccc1Cl)C(=O)O (stereo not given),45.4% (inactive)
17,CCOc1cccc(N)c1,1.22% (inactive)

# Molecular target: Cytochrome P450 3A4 (Homo sapiens) (UniProt P08684)
# Experiment: Cytochrome P450 Family 3 Subfamily A Member 4 (CYP3A4) small molecule antagonists: luciferase reporter qHTS assay (AID 1671201); also: potency is read from the fitted curve at half-maximal effect
# Settings: P450-Glo CYP3A4 enzyme, luciferin luminescence, 1 h; series mostly up to 115 µM; activity change, negative = inhibition: at the top concentration
# Procedure, shortened: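 Luminescent readout (RLU) proportional to CYP3A4 activity, from luciferin generated off a proluciferin substrate. Enzyme–substrate mix plus compound 10 min at room temp, NADPH regeneration 1 h, detection reagent 20 min.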
# Chain of Cytochrome P450 3A4 (Homo sapiens) (P08684 whole entry, looked up): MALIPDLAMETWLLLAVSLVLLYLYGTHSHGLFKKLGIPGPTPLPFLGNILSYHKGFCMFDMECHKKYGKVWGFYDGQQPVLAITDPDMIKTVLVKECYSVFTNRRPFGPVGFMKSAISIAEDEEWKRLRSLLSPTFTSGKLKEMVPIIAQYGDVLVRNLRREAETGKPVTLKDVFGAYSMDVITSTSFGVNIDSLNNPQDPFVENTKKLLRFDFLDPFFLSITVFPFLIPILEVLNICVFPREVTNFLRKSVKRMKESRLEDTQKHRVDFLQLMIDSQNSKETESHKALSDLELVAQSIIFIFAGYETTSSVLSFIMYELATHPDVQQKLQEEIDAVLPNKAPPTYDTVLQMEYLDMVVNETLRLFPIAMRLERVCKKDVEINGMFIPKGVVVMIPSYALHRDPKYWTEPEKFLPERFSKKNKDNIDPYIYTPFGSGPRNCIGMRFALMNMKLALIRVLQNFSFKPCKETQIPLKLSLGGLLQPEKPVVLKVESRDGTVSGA
SMILES,Potency,"activity change, negative = inhibition"
c1ccc(B(c2ccccc2)c2ccccc2)cc1,35.5 µM (active),
CCCCCCCCCCCCCBr,,-4.34% (inactive)
CC(C)COC(=O)c1ccccc1,,1.37% (inactive)
CC1=NN(c2ccc(S(=O)(=O)O)cc2)C(=O)C1,,1.17% (inactive)
COC(=O)CCCCC(=O)O,,9.04% (inactive)
CCCCC1CCC(O)CC1 (stereo not given),,7.78% (inactive)
Cc1ccnc(N)c1,,8.65% (inactive)
CC(C)[C@H]1CC[C@H](C)C[C@@H]1O,,2% (inactive)
O=Cc1ccccc1Cl,,7.7% (inactive)
CN(C)CCN(C)CCO,,-0.27% (inactive)
CC(CO)(CO)CO,,1.94% (inactive)
CCCCCCCCCOC(=O)c1ccccc1C(=O)OCCCCCCCCC,7.95 µM (active),
O=C(O)CONC(=O)c1ccccc1,,29.9% (inactive)
C=C(C)c1cccc(C(C)(C)N=C=O)c1,2.83 µM (active),
COC(=O)c1ccccc1C(=O)O,,-2.85% (inactive)
O=C1CCC(=O)N1Cl,,12.1% (inactive)
CCCCCC/C=C/C(=O)OC,,3.9% (inactive)
Nc1nnnn1-c1ccccc1,,9.88% [at 52.9 µM] (inactive)

SMILES,Potency,"activity change, negative = inhibition"
CC1OCCC1=O (stereo not given),,2.5% (inactive)
CC1(C)Cc2cccc(N)c2O1,7.96 µM (active),
C=C(C)[C@@H]1CC=C(C)CC1,,1.02% (inactive)
C=CC/C=C/C,,4.28% (inactive)
O=C(O)CCCCCC(=O)O,,12.1% (inactive)
C/C=C(\C)C(C)=O,,5.75% (inactive)
CCC(C)C(=O)OCCc1ccccc1 (stereo not given),,6.5% (inactive)
COP(=O)(O)OP(=O)(O)OC,,6.33% (inactive)
CCC(=O)Oc1ccc2c(c1)CC[C@@H]1[C@@H]2CC[C@@]2(C)[C@H]1C[C@@H](OC(=O)CC)[C@@H]2OC(=O)CC,,-40% [at 52.9 µM] (inactive)
Cc1ccc(N)cc1S(=O)(=O)O,,6.54% (inactive)
O=C(Cl)c1ccccc1[N+](=O)[O-],,-9.72% (inactive)
CC(=O)OC1CCCCC1C(C)(C)C (stereo not given),,4.94% (inactive)
CC1c2ccccc2CN1NC(=O)c1ccc(Cl)c(S(N)(=O)=O)c1 (stereo not given),,8.02% [at 52.9 µM] (inactive)
CCC(C)OC(C)CC (stereo not given),,12.5% (inactive)
O=C(CCCl)NCCc1ccccc1,,-19.3% [at 52.9 µM] (inactive)
NCC1(Cc2noc(=O)[nH]2)CCCCC1,,-1.83% (inactive)
CCOc1cccc(N)c1,2.23 µM (active),
